High-throughput results as filed in PubChem BioAssay.
An excerpt weighted towards active compounds, which were near 10% of everything screened.
HEK cytotox: cytotoxic compounds in HEK 293 cells; AID 1345083; HEK 293 viability, ATP luminescence (CellTiter-Glo), 48-72 h; hit rate 6.6% among 94,000; Potency, µM (titrated, usually from 115 µM), without a hit: at the top dose activity change, negative = cytotoxicity, most hits filed as inhibitors; also: nearly all actives have a fitted effect of over 60% in size
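Pintool-delivered compounds were incubated with HEK 293 cells (250 cells/well) at 37 degree Celsius for 48 or 72 hr. ATP-dependent luminescence (CellTiter-Glo) then reported remaining viable cells.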
hNpr1 antagonist: human Npr1 receptor antagonism. hit rate 1.6% among 76,000. AID 1347048. P16066. HEK293 hNpr1 GloSensor cGMP, ANP-stimulated luminescence. Potency, µM (top dose mostly 46.3 µM), without a hit: at the highest dose activity change, negative = inhibition, usual class: inhibitors; calls by dose curve; also: nearly all actives have a fitted effect of over 60% in size
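HEK293 cells stably expressing human Npr1 and cGMP GloSensor pGS-40F, loaded 2 h with 2% GloSensor reagent, given compound 30 min at room temperature. Luminescence read before and 20 min after 0.1 nM hNppA.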
3T3 cytotox: NIH 3T3 cell cytotoxicity | NIH 3T3 viability, CellTiter-Glo ATP luminescence, 48-72 h | Potency, µM (titrated, usually from 96.7 µM), without a hit: top-dose activity change, negative = cytotoxicity, hits mostly inhibitors | hit rate 4.3% among 94,000 | AID 1345082; also: nearly all actives have a fitted effect of over 55% in size
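Viability of NIH 3T3 cells after 48 or 72 hr compound treatment at 37 °C was assessed by CellTiter-Glo, with luminescence imaged following a 10 min room-temperature step.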
GPT2 inhibitor: GPT2 alanine aminotransferase inhibition. Recombinant GPT2, coupled pyruvate oxidase/HRP Amplex Red fluorescence. Potency, µM (doses to about 57.7 µM), inactives show top-dose activity change, negative = inhibition, most hits filed as inhibitors. hit rate 0.25% among 100,000. AID 1671188; also: nearly all actives have a fitted effect of over 60% in size
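Fluorescence read-out: pyruvate from GPT2 turnover coupled to pyruvate oxidase, HRP and Amplex Red (0.2mM ThPP, 0.2U/mL PO and HRP, 50uM Amplex final). Substrates 250uM a-KG, 2mM L-alanine; enzyme 10ng/uL; 30 min RT.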
Luciferase inh: inhibitors of firefly (Photinus pyralis) luciferase. P08659. purified P. pyralis luciferase, luminescence, biochemical. Potency, µM (series often up to 115 µM), actives largely listed as inhibitors. hit rate 2.5% among 76,000; also: nearly all actives have a fitted effect of over 65% in size
Target sequence (P08659 whole entry, looked up): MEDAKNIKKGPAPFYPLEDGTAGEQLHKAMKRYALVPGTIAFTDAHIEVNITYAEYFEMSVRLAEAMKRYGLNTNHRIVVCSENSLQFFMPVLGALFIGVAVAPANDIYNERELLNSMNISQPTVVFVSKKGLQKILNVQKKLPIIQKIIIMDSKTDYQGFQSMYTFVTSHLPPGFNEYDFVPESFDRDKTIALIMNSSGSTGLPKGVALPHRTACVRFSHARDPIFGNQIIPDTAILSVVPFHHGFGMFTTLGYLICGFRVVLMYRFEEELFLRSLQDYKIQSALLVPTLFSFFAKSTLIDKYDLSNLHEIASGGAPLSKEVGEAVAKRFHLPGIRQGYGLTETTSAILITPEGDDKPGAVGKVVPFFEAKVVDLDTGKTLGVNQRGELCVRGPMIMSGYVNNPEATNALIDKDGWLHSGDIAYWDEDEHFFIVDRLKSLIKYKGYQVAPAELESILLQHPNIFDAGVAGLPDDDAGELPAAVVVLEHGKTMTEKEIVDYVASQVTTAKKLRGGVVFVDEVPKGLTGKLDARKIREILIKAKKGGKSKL
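Luminescence read by CCD imaging after purified firefly luciferase (10nM final) was added to substrate buffer holding 10uM D-luciferin and 10uM ATP, pH 7.5, pre-dosed with compound.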
* hit, by the source's call; i = inactive; ? = inconclusive; . = no result given; [ ] = another dose, or the depositor's remark. Unless noted, calls follow the shape of the dose curve; as a rule, active = well fitted curve in the direction sought with a large enough effect; inconclusive = small, poorly fitted or top-dose-only effect, or another doubt; inactive = no such curve, though single readings can be large; an effect the other way counts as inactive or inconclusive. % is scaled to controls: 0 for no effect and ±100 for the full control effect; potency is read from the fitted curve at half-maximal effect.

SMILES	HEK cytotox	hNpr1 antagonist	3T3 cytotox	GPT2 inhibitor	Luciferase inh
O=c1n(-c2ccc([N+](=O)[O-])cc2)nc2n1CCN(Cc1ccc(F)cc1)C2	35µM*	?	?	-9%	i
COc1ccccc1CN1CCNc2cnc(-c3ccccc3)cc2C1	79µM*	-15%[70.6 µM]	?	-3%[88.5 µM]	i
CCCN1CCC2(CCN([S+](=O)([O-])c3cccs3)CC2)Oc2ccccc21	45µM*	-3%	?	0%	i
O=C(Cn1ccn2nc3c(c2c1=O)CCCCC3)Nc1ccccc1F	-26%	0%	-10%	i	45µM*
O=C(COc1ccccc1)NC1CCN(c2cc(-c3ccccc3)[nH]n2)CC1	?	-30%	?	0%	i
CC1=C[C@@H](CNC(=O)CN(C)C)[C@H](C(C)C)C[C@H]1Cc1nc2ccccc2[nH]1	?	2%[70.6 µM]	100µM*	4%[88.5 µM]	i
Cc1ccc(CN2CCc3nc(C(=O)Nc4nc(C)cs4)oc3CC2)cc1	71µM*	-21%[70.6 µM]	?	-24%[88.5 µM]	i
COc1ccc(-c2cc(N3CCCN(C(=O)c4ccc(Cl)cc4)CC3)n[nH]2)cc1	?	0%	-17%	-5%	i
CCN1CCN(C(=O)CC2CCCN(c3cnn(CC4CC4)c(=O)c3)C2)CC1 (stereo not given)	-11%	-1%	?	i	i
Cn1cnc(C(=O)N2CC(c3nc(CCOCc4ccccc4)no3)C2)c1	-14%	.	-13%	-2%	.
O=C(NC1CCCN(c2ccnc3ccnn23)C1)c1ccccc1 (stereo not given)	?	.	?	i	.
CC(C)NC(=O)c1cc(-c2ccc(F)cc2)cn1C	-1%	7%	-5%	-1%	i
Cc1cc(C)cc(-c2ccc(CN3CCCC3C(=O)NC(C)C)cc2)c1 (stereo not given)	50µM*	.	?	i	.
COc1cccc(CN2CCc3c(cc(C(=O)Nc4cccc(C)c4C)n3C)C2)c1	40µM*	6%	?	?	22µM*
CCC(C)NC(=O)C1CCN(C(=O)c2ccc(-c3ccccc3OC)cc2)CC1 (stereo not given)	?	.	?	-7%	.
COc1ccc(-c2cc(N3CCN(C(=O)c4ccc(F)cc4F)CC3)n[nH]2)cc1	?	0%	?	i	i
CC(=O)Nc1ccc(-c2nnc3n2CCN(C(=O)c2ccccc2C)C3)cc1	i	.	i	.	.
COc1ccc(Nc2ccnc(N3CCC(N[S+](=O)([O-])c4ccccc4)CC3)n2)cc1	?	.	?	i	.
CCOC(=O)[C@H]1C[C@]2(CCCCN(CCOC)C2=O)N(C(=O)Cc2cccs2)[C@H]1c1ccco1	79µM*	.	?	.	.
O=C(Cn1nc2n(c1=O)CCCC2)Nc1ccc2c(c1)OCCO2	13%	-18%	i	i	20µM*
O=C(Nc1ccc(Cl)cc1)N1CCn2c(nn(-c3ccc(C(F)(F)F)cc3)c2=O)C1	?	?	?	4%	i
O=C(NCCC1=CCCCC1)C1CCN(C(=O)c2ncn3c2COC(c2ccc(F)cc2)C3)CC1 (stereo not given)	-13%	-6%	-23%	i	22µM*
COc1cccc(-c2nc(-c3c(C)noc3C)cc3c2cc(C)n3CCN(C)C)c1OC	?	-12%[70.6 µM]	?	?	i
Cc1ccc(NC(=O)c2ccc(Cn3ccn4nc5c(c4c3=O)CCCC5)cc2)cc1C	?	-16%	-22%	0%	?
O=C(NCCN1CCOCC1)c1c[nH]c2ncccc12	-3%[172 µM]	12%[70.6 µM]	-9%[138 µM]	-4%[88.5 µM]	i
CCC(=O)NC[C@H]1Cn2cc(-c3ccc(OC)cc3)nc2CO1	2%[172 µM]	-1%[70.6 µM]	4%[138 µM]	-5%[88.5 µM]	63µM*
Cc1csc(NC(=O)c2nc3c(o2)CCN(Cc2c(C)noc2C)CC3)n1	-26%[172 µM]	-1%[70.6 µM]	50µM*	-7%[88.5 µM]	63µM*
